Source: PubChem (National Center for Advancing Translational Sciences (NCATS))
TSHR agonist: activates the human thyroid stimulating hormone receptor; HEK293-CNG-TSHR cells (CNG channel as cAMP sensor), membrane potential dye, cAMP; Potency, µM (titrated, usually from 57.1 µM), for inactives: top-dose activation, most hits filed as activators; 0.48% of 73,000 active; active = well fitted activation curve with a large enough effect in the main read-out, with a control signal flat, not every such curve was filed as active; inconclusive = small, poorly fitted or top-dose-only effect, or a change in a side signal; inactive = no such curve, though single readings can be large or run the other way; % of control where 0% means no effect;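 note: the control signal comes from parental cells without the receptor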
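HEK 293 cells stably expressing TSHR and a cAMP-gated CNG channel; parental CNG-only cells as counterscreen. Cells preloaded 60 min with membrane potential dye plus 100 uM RO 20-1724, then compound 30 min; fluorescence read at 590 nm.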
HEK293 cAMP ctrl: counter-screen for TSHR agonists: cAMP increase in parental HEK293 | parental HEK293 CNG cAMP sensor, membrane potential fluorescence | Potency, µM (doses to about 57.1 µM), without a hit: at the top dose activation, usual class: activators | 2.5% of 73,000 active; note: % of control where 0% means no effect; nearly all actives have a fitted effect of over 55% in size
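Parental HEK 293 cells stably expressing a cAMP-gated CNG channel were loaded with membrane potential dye containing 100 uM RO 20-1724 for 60 min. Compound added for 30 min; depolarization read as fluorescence intensity at 590 nm.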
GBA mod: alters purified human glucocerebrosidase activity. P04062. purified enzyme, resorufin glucoside fluorescence (screen aimed at inhibitors), 20 min. Potency, µM. 1.1% of 48,000 active. AID 360; in the data active = potency below about 15 µM; inconclusive = mostly about 16 µM to 33 µM;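 note: the screen sought inhibitors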
Target sequence (P04062 whole entry, looked up): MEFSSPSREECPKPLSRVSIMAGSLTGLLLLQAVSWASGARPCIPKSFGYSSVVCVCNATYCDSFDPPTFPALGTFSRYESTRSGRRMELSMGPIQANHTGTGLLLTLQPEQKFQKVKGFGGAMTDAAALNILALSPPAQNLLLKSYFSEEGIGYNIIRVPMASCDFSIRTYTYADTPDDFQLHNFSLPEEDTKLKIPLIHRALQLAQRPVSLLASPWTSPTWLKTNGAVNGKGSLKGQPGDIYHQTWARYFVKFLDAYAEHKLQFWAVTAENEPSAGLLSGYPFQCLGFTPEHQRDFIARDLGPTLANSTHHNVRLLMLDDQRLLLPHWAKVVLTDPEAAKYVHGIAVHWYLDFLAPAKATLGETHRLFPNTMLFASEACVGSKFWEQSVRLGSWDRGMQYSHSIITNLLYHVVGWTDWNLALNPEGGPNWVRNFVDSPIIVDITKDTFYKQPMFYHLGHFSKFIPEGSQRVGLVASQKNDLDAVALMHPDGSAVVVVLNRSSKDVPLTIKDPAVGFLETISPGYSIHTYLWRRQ
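Wild-type enzyme at 0.2 nM final in 50mM citric acid/KH2PO4, 10mM sodium taurocholate, 0.01% tween-20, pH 5.9, with resorufin beta-D-glucopyranoside at 30 uM final. Compounds titrated, 20 min at RT, red fluorescence read; AC50 from titration.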
Luciferase inh: inhibitors of firefly luciferase. Potency, µM (highest dose often 57.1 µM), inactives show top-dose activity change, negative = inhibition, actives largely listed as inhibitors. 2.2% of 72,000 active. purified firefly luciferase, luminescence, 8 min. AID 411; note: % is set by controls: 0 for no effect and ±100 for the full control effect; nearly all actives have a fitted effect of over 40% in size
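Titration-based qHTS; buffer 50 mM imidazole pH 7.2, 50 mM KCl, 7 mM MgCl2, 10 uM ATP, 0.01% Tween 20, 0.05% BSA; luciferase/luciferin detector mix added after compound; 8 min, ambient; luminescence.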
Bst PK mod: pyruvate kinase (B. stearothermophilus) modulation. purified pyruvate kinase, luminescence ATP production; ribose 5-phosphate activator present at AC10. Potency, µM. 1.2% of 51,000 active; in the data active = potency below about 11 µM; inconclusive = mostly about 12 µM to 25 µM;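 the screen sought inhibitors and activators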;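 note: scaled between full activation by ribose 5 phosphate and full inhibition by luteolin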
* = called active by the depositor; i = inactive; ? = inconclusive; . = not tested or not shown; [ ] = remark or other dose. The list is not random: actives were taken first. Their share in the collection is about 5.8%. Unless noted, calls come from the whole dose curve; as a rule, active = well fitted curve in the direction sought with a large enough effect; inconclusive = small, poorly fitted or top-dose-only effect, or another doubt; inactive = no such curve, though single readings can be large; an effect the other way counts as inactive or inconclusive. Potency is the fitted concentration of half-maximal effect.

SMILES	TSHR agonist	HEK293 cAMP ctrl	GBA mod	Luciferase inh	Bst PK mod
CN(C)c1nc(Oc2ccc(C(=O)OCC(=O)Nc3ccccc3)cc2)nc(N(C)C)n1	?	3.2µM*	.	-3%	.
Cc1nc(NC2CCCCC2)c2nc(-c3ccccc3)n(CCN(C)C)c2n1	?	10µM*	.	.	.
COc1cc(-c2nnc3sc(-c4cccs4)nn23)cc(OC)c1OC	12%	-4%	>77	1%	2.8*
CCn1c(SCC(=O)Nc2ccccc2N2CCOCC2)nnc1-c1ccccc1	0%	6%	>77	3%	>57
Cc1ccc2c(Cl)cc(Cl)c(OCc3c(C)noc3C)c2n1	?	16µM*	>77	2%	>57
CCc1ccc(NC(=O)c2cc(C(C)C)on2)cc1	7%	9%	>77	13µM*	i
NC1=NC(S)C2N=CN=C2N1 (stereo not given)	3%	5%	.	.	.
N#Cc1nc(-c2ccc(OCc3ccccc3)cc2)oc1NCCCn1ccnc1	-13%	-11%	?	1%	4.3*
CCn1c(SCC(=O)c2ccc3c(c2)OCCO3)nnc1-c1ccco1	10%	19%	>77	16µM*	.
COc1ccc(C(=O)N2CCC3(CCCN(Cc4ccncc4)C3)CC2)cc1	-2%	21%	.	1%[11.4 µM]	.
C=C(c1cccc2ccccc12)P(=O)(O)O	10%	11%	>77	5%	0.17*
O=C(C1CCC(CNS(=O)(=O)c2cccc3cccnc23)CC1)N1CCCC1 (stereo not given)	?	25µM*	.	0%	.
Cc1nc2cc(CO)ccc2n1C	5%	-1%	>77	1%	>57
COc1ccc(-c2cc(C(=O)N3CCCc4ccccc43)no2)cc1OC	?	25µM*	>77	-3%	>57
COc1ccc2cc3cc(C(=O)NCCN4CCc5ccccc5C4)oc3nc2c1	25%	24%	>77	-1%	0.76*
CCc1c(C#N)c(SCc2c(C)noc2C)nc2c1C(=O)CC(C)(C)C2	?	13µM*	>77	1%	>57
CN1CCN(c2ccc(Cl)cc2NS(=O)(=O)c2ccccc2Cl)CC1	8%	17%	13*	-10%	>57
O=C(Nc1cccnc1)c1cn(-c2ccccc2)nc1-c1cccs1	8%	-2%	>77	10µM*	10*
CC(C)CCNC(=O)C(c1ccco1)N(C(=O)Cn1nnc2ccccc21)c1ccc2c(c1)OCO2 (stereo not given)	22%	26%	8.2*	1%	>57
COCCn1c(=O)c(-c2cn(C)c3ccccc23)nc2cnc(OCc3ccccc3)nc21	-1%	20%	.	0%[11.4 µM]	.
CC(C)(C)NC(=O)c1ccc(NC(=O)C2COc3ccccc3O2)cc1 (stereo not given)	27%	2%	>77	0%	>57
O=C(c1csc2c1CCCC2)n1cccn1	32µM*	6%	.	.	.
CCOc1ccccc1-n1c(SCC(=O)Nc2nccs2)nnc1-c1ccoc1C	?	13µM*	>77	1%	>57
Cc1nc(N2CCOCC2)c2nc(-c3ccccc3)n(CCN3CCCCC3)c2n1	10%	9%	.	.	.
O=C(C1CCN(S(=O)(=O)c2ccc3ccccc3c2)CC1)N1CCN(c2ncccn2)CC1	?	25µM*	>77	2%	i
SMILES	TSHR agonist	HEK293 cAMP ctrl	GBA mod	Luciferase inh	Bst PK mod
Oc1ccccc1-c1nnc(COc2ccccc2)o1	.	10%	.	-19%	.
COc1ccc(C(=O)N=c2nc3ccccn3s2)cc1	1%	-9%	>77	0.5µM*	0.68*
O=C(O)C1=C/C(=C(/c2ccccc2)c2cc(C(=O)O)c(O)c3ccccc23)c2ccccc2C1=O	0%[11.4 µM]	0%[11.4 µM]	.	-8%[11.4 µM]	.
COC(=O)c1ccccc1NC(=O)COc1ccccc1	?	32µM*	.	-4%	.
CC1Cc2ccccc2N1C(=O)C1CCCN(S(=O)(=O)c2cccc3cccnc23)C1 (stereo not given)	12%	3%	.	2%	.
C/C=C/OC(=O)NC(c1ccccc1)[C@]1(C(C)=O)CCCC1=O (stereo not given in full)	1%[11.4 µM]	0%[11.4 µM]	.	.	.
COc1ccc2c(c1)c(C(=O)CN1CCN(C(=O)c3ccco3)CC1)c(C)n2C	-3%	1%	>77	2%	>57
Cc1cc(N2CCOCC2)nc2ccc(Cc3ccc4nc(N5CCOCC5)cc(C)c4c3)cc12	4%[11.4 µM]	4%[11.4 µM]	.	0%[11.4 µM]	.
COC(=O)[C@@]1(Cc2ccc(OC)cc2)[C@H]2c3cc(C(=O)N(C)C)n(Cc4ccc(OC)c(OC)c4)c3C[C@H]2CN1C(=O)c1ccccc1	?	16µM*	.	.	.
CC1CCC2C(=O)N3C(CCC(C)[C@@H]3c3cccc(N4CCOCC4)c3)C(=O)N2C1c1cccc(N2CCOCC2)c1 (stereo not given in full)	-1%[11.4 µM]	2%[11.4 µM]	.	.	.
CCOC(=O)C1CCN(c2c(NCc3ccc(C(=O)O)cc3)c(=O)c2=O)CC1	6%	2%	.	-1%	.
COC(=O)[C@@]1(Cc2ccc(OC)cc2)[C@H]2c3cc(C(=O)N4CCCC4)n(CCc4c[nH]c5cc(F)ccc45)c3C[C@H]2CN1C(=O)c1ccccc1	2%	17%	.	.	.
Cc1nc2cc(NC(=O)Nc3nccs3)ccc2n1C	-7%	-3%	.	6.3µM*	11*
COC(=O)[C@@H]1C[C@H]1[C@@H](NC(=O)c1ccccc1)c1ccccc1	?	25µM*	.	.	.
O=C(O)[C@@H]1[C@@H](C(=O)NCc2ccccn2)[C@@H]2C=C[C@@H]1O2	3%[11.4 µM]	-14%[11.4 µM]	.	4%[11.4 µM]	.
N=c1nc(N)nc2n1NC(c1ccc(F)cc1)=CS2	-8%	-11%	>77	-26%	3.6*
CCOc1ccccc1NC(=O)N1CCCC1C(=O)Nc1ccc(-n2cnnn2)c(C)c1 (stereo not given)	20µM*	-2%	.	0%	>57
CC1(C)S[C@@H]2[C@H](C(=O)O)N=C(Cc3ccccc3)N2[C@H]1C(=O)O	-2%[11.4 µM]	5%[11.4 µM]	.	0%[11.4 µM]	.
COc1cccc(-n2nnc3c(=O)n(Cc4ccc(C)cc4)cnc32)c1	?	16µM*	>77	1%	>57
Cc1noc(NS(=O)(=O)c2ccc(NC(=O)CCC3CCCC3)cc2)c1C	27%	-6%	15*	0%	>57
COc1cccc(-n2nnc3c(=O)n(Cc4ccccc4Cl)cnc32)c1	?	?	>77	-2%	6.9*
Nc1nc(SCCc2ccccc2)c2[nH]cnc2n1	0%[11.4 µM]	-7%[11.4 µM]	.	1%[11.4 µM]	.
CS[C@]12C(=O)C[C@]3(C)[C@@H](CC[C@@]3(O)C(=O)CO)[C@@H]1CCC1=CC(=O)CC[C@]12C	-4%[11.4 µM]	-5%[11.4 µM]	.	3%[11.4 µM]	.
CCCCCOc1ccc(CN2CCOCC2)cc1Cl	?	?	.	25µM*	.
O=C(CSCSCC(=O)Nc1ccc2c(c1)OCO2)Nc1ccc2c(c1)OCO2	-8%	-3%	>77	-16%	>57
SMILES	TSHR agonist	HEK293 cAMP ctrl	GBA mod	Luciferase inh	Bst PK mod
COc1cccc(NC(=O)c2ccccc2-c2nc(-c3ccc(F)cc3)no2)c1	?	32µM*	>77	1%	>57
O=C1c2ccccc2C(Nc2ccc(Cl)cn2)N1c1ccccn1 (stereo not given)	?	16µM*	.	1%	.
CC(=O)[C@H](CC(C)C)NC(=O)[C@@H](CC(C)C)NC(=O)[C@H](CC(C)C)NC(=O)OCc1ccccc1	?	25µM*	.	-2%	.
CC(=O)N1[C@H](C)C=C[C@]1(Cc1ccccc1)C(=O)NCCc1c[nH]c2ccccc12	0%	28%	.	.	.
COc1cccc(C(=O)NCCn2ccc3ccccc32)c1	-2%	15%	.	0%	.
C=CC(=O)OCC(CO)(COC(=O)C=C)COC(=O)C=C	-2%	-16%	.	.	.
Cc1noc(C)c1-c1nccc(NCCN2CCOCC2)n1	13%	-5%	.	0%[2.29 µM]	.
CCC(=O)Nc1ccc(NC(=O)c2cccc(OC)c2)nc1	-9%	-11%	>77	13µM*	.
